According to PubChem BioAssay (NCATS):
Unmarked numbers belong to inactive results. The source made the active and inactive calls. Calls follow the shape of the dose curve; as a rule, active = well fitted curve in the direction sought with a large enough effect; inactive = no such curve, though single readings can be large or run the other way.

Biological target: Alpha-galactosidase A (Homo sapiens) (UniProt P06280)
Test: Counterscreen for Glucocerebrosidase Inhibitors: qHTS Assay for Human alpha-Galactosidase at pH 4.5 (AID 992); also: 0% is about no effect
Details: purified enzyme, fluorogenic substrate; series mostly up to 76.9 µM; activity change, negative = inhibition: at the top concentration
Description: NIH Chemical Genomics Center [NCGC]
NIH Molecular Libraries Screening Centers Network [MLSCN]
PI Name: Zheng, Wei [NIH]
Alpha-galactosidase is a homodimeric glycoprotein that hydrolyzes the terminal alpha-galactosyl moieties from glycolipids and glycoproteins. Deficiency of this enzyme results in Fabry Disease with progressive accumulation of globotriaosylceramide and other glycosphingolipids in vascular endothelial cells that causes renal failure, myocardial infarction and stroke, and premature death in patients. It has reported that the improper folding and trafficking of alpha-galactosidase resulted from the genetic mutations may account for a significant numbers of Fabry patients. […] We optimized this alpha-galactosidase assay in 1536-well plate format for identifying the novel small molecule inhibitors with the structures other than the sugar analogs in order to develop the new pharmacological chaperones.
NCGC Assay Protocol Summary:
This is a fluorogenic enzyme assay with 4-Methylumbelliferyl alpha-D-galactopyranoside as the substrate and human […] as the enzyme preparation. Upon the hydrolysis of this fluorogenic substrate, the resulting product, […]. 4-Methyllumbelliferone, can be excited at 365 nm and emits at 440 nm which can be detected by a standard fluorescence plate reader. Data were normalized to the controls for basal activity (without enzyme) and 100% activity (with enzyme). In the AC50 values were determined from concentration-response data modeled with the standard Hill equation.
Assay buffer: 50 mM citric acid, 0.005% Tween-20, pH 4.5. (pH 4.5 is an optimal condition for this enzyme assay)
1536-well assay protocol for the human alpha-galactosidase:
(1) Add 2 ul/well of enzyme (2 nM final)
(2) Add 23 nL compounds in DMSO solution. The final titration was 0.7 nM to 77 uM.
(3) Add 1 ul of substrate (80 uM final)
(4) Incubate at room temperature for 20 min.
(5) Add 2 ul stop solution (1M NaOH and 1M Glycine mixture, pH 10)
(6) Detect the assay plate in a ViewLux plate reader (PerkinElmer) with Ex=365 nm and Em=440nm.
Keywords: Alpha-galactosidase, Fabry Disease, pharmacological chaperone, chaperone therapy, high throughput screening, alpha-galactosidase inhibitor, MLSMR, MLSCN, NIH Roadmap, qHTS and NCGC

Sequence of Alpha-galactosidase A (Homo sapiens) (P06280 whole entry, looked up): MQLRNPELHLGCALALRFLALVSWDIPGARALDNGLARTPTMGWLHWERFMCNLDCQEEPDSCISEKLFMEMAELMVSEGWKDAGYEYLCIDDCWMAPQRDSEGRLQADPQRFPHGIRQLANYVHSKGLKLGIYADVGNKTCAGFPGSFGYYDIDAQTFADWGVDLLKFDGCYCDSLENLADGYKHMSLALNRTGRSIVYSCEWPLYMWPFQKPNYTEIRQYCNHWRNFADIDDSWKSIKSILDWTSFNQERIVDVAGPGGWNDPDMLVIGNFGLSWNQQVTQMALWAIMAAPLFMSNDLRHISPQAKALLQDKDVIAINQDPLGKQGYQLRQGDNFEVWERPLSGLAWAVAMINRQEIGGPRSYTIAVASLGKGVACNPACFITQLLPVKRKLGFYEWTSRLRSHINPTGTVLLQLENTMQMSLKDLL

Which “activity change, negative = inhibition” value does the source give for COc1ccccc1N1CCN(CCCCNS(=O)(=O)c2cccc3c(N(C)C)cccc23)CC1 here?
Its value is -6.15%.

CN1CCc2cc(NC(=O)Nc3cccnc3)ccc21 was tested. Which “activity change, negative = inhibition” value did it give?
Its value is -4.81%.

For CNCC[C@H](Oc1ccc(C(F)(F)F)cc1)c1ccccc1, which outcome is on record?
Its outcome is “inactive”.

Which “activity change, negative = inhibition” value does the source give for c1cnc2c(c1)ccc1cccnc12 here?
Its value is 0.13%.

How did the “activity change, negative = inhibition” value turn out when O=c1[nH]c2cc(Cl)c(Cl)cc2[nH]c1=O was run?
Its value is -4.98%.

Which “activity change, negative = inhibition” value does the source give for C[N+](C)(CCCCCC[N+](C)(C)CCCN1C(=O)c2cccc3cccc(c23)C1=O)CCCN1C(=O)c2cccc3cccc(c23)C1=O here?
Its value is -0.0835%.

With N#C/C(=C\c1ccc(O)c(O)c1)C(=O)NCc1ccccc1 as the molecule, how does the “activity change, negative = inhibition” value read?
Its value is 0.467%.

CC(C)Cc1ccc([C@H](C)C(=O)O)cc1 was tested. Which “activity change, negative = inhibition” value did it give?
The value was -0.969%.

O=S(=O)(c1cccc2c(I)cccc12)N1CCCNCC1 was tested. Which “activity change, negative = inhibition” value did it give?
The value was -3.83%.

How did the “activity change, negative = inhibition” value turn out when O=C(O)c1cc(=O)c2ccccc2[nH]1 was run?
The value was -0.305%.

How did the “activity change, negative = inhibition” value turn out when NC[C@@H]1O[C@H](C23CC4CC(CC(C4)C2)C3)Cc2c1ccc(O)c2O was run?
The value was 0.0928%.

For CCCCN1CCC(n2c(=O)[nH]c3ccccc32)CC1, which “activity change, negative = inhibition” value is on record?
The value was -1.45%.

CC(=O)SCC[N+](C)(C)C was tested. Which “activity change, negative = inhibition” value did it give?
The value was 0.263%.

Which “activity change, negative = inhibition” value does the source give for CN(C)c1nc2c(Br)c(Br)c(Br)c(Br)c2[nH]1 here?
Its value is -0.737%.

With CN1[C@@H]2CC[C@H]1CC(OC(c1ccccc1)c1ccccc1)C2 (stereo not given in full) as the molecule, how does the “activity change, negative = inhibition” value read?
The value was -5.29%.

How did the “activity change, negative = inhibition” value turn out when Ic1ccc(N2CCN(Cc3c[nH]c4ncccc34)CC2)cc1 was run?
The value was -4.63%.

How did the “activity change, negative = inhibition” value turn out when O=C(O)c1cc(=O)c2c(Cl)cc(Cl)cc2[nH]1 was run?
The value was -0.715%.

NCCCS(=O)(=O)O was tested. Which “activity change, negative = inhibition” value did it give?
Its value is 0.161%.

Which “activity change, negative = inhibition” value does the source give for NCCSSCCN here?
The value was -0.459%.

For COc1cc(OC)c(/C=C2/C(=O)Nc3ccccc32)c(OC)c1, which “activity change, negative = inhibition” value is on record?
Its value is 5.61%.

With COc1ccccc1CNCCCCCCNCCCCCCCCNCCCCCCNCc1ccccc1OC as the molecule, how does the “activity change, negative = inhibition” value read?
Its value is -9.37%.

For C=C[C@H]1CN2CC[C@@H]1C[C@@H]2[C@@H](O)c1ccnc2ccc(OC)cc12, which outcome is on record?
Its outcome is “inactive”.

For CCN1/C(=C/C(C)=O)Sc2ccc(OC)cc21, which “activity change, negative = inhibition” value is on record?
Its value is -12.2%.

For CN(C)C(N)=NCCC[C@H](N)C(=O)O, which “activity change, negative = inhibition” value is on record?
The value was 2%.

With O=Nc1ccc2oc(=O)ccc2c1 as the molecule, how does the “activity change, negative = inhibition” value read?
The value was -4.09%.

Which “activity change, negative = inhibition” value does the source give for Cc1cc(NC(=O)Nc2ccc3c(ccn3C)c2)sn1 here?
Its value is -1.58%.

NCCCCCCCCCCN was tested. Which “activity change, negative = inhibition” value did it give?
The value was -0.0798%.

For CC(C)NC[C@H](O)COc1cccc2[nH]ccc12, which “activity change, negative = inhibition” value is on record?
Its value is -2.06%.

Brc1c(Br)c(Br)c2n[nH]nc2c1Br was tested. Which “activity change, negative = inhibition” value did it give?
Its value is 0.18%.

How did the “activity change, negative = inhibition” value turn out when CCCCCCCC/C=C\CCCCCCCC(=O)NCCO was run?
The value was -11.6%.

Which “activity change, negative = inhibition” value does the source give for O=C1NC(O)=NC1(c1ccccc1)c1ccccc1 here?
Its value is -3.61%.

How did the “activity change, negative = inhibition” value turn out when NC(=O)C(=O)O was run?
Its value is 0.244%.

O=C(O)c1cc([N+](=O)[O-])ccc1NCCCc1ccccc1 was tested. Which “activity change, negative = inhibition” value did it give?
Its value is -0.915%.

With c1ccc(-c2ccccn2)nc1 as the molecule, how does the “activity change, negative = inhibition” value read?
Its value is 2.39%.

For CN(C)c1nc(N)c(C(=O)N=C(N)N)nc1Cl, which “activity change, negative = inhibition” value is on record?
The value was -6.83%.

How did the “activity change, negative = inhibition” value turn out when O=C(Nc1ccccc1)c1cc([N+](=O)[O-])ccc1Cl was run?
Its value is -0.507%.

With COC(=O)c1c(C)[nH]c(C)c1C(=O)c1ccccc1Cc1ccccc1 as the molecule, how does the “activity change, negative = inhibition” value read?
The value was -6.6%.

With O=c1[nH]c2ccccc2n1CCCN1CCN(C(c2ccccc2)c2ccccc2)CC1 as the molecule, how does the “activity change, negative = inhibition” value read?
The value was -6.65%.

How did the “activity change, negative = inhibition” value turn out when C[C@@H](NC(=O)/C(C#N)=C/c1ccc(O)c(O)c1)c1ccccc1 was run?
The value was -2.32%.

For NO, which “activity change, negative = inhibition” value is on record?
Its value is -0.647%.
